From PubChem BioAssay
Hits are enriched below; roughly 6.2% of the tested compounds scored in any of these assays.
KB-V1 cytotox: qHTS assay for MDR1-selective chemotherapeutics: Primary screen using the drug-selected MDR subline cells KB-V1; KB-V1 MDR cells viability, CellTiter-Glo, 72 h; Potency, µM (series often up to 46.1 µM), actives largely listed as cytotoxic; hit rate 3.4% among 400,000; further: on the % scale 0 is the no-effect control and ±100 the full control effect; nearly all actives have a fitted effect of over 60% in size
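KB-V1, DMEM (no phenol red) + 10% FBS; cpd pin-transferred, titration series; 72 h, 37 degrees C; CellTiter-Glo, luminescence. Data normalized, curve-fit.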
HT1080 IDH1KD tx: qHTS for induction of synthetic lethality in tumor cells producing 2HG: qHTS for the HT-1080-IDH1KD cell line. HT-1080 IDH1 knockdown viability, ATP luminescence, 48 h. Potency, µM (doses to about 46.1 µM), for inactives: top-dose activity, negative = toxicity, most hits filed as cytotoxic. hit rate 2% among 360,000. AID 686971, 2013;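 further: 0% = DMSO wells and -100% = cell-free medium wells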
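Using the IDH1-knockdown HT-1080 line run in the same batch and compound series as the NT line, viability after 48 h at 37 °C was determined by CellTiter-Glo luminescence and expressed as % activity.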
KB-3-1 cytotox: qHTS assay for MDR1-selective chemotherapeutics: Primary screen using the parental adenocarcinoma cell KB-3-1. hit rate 1.4% among 400,000. KB-3-1 viability, CellTiter-Glo ATP luminescence, 72 h. Potency, µM (highest dose often 46.1 µM), actives largely listed as cytotoxic; further: on the % scale 0 is the no-effect control and ±100 the full control effect; nearly all actives have a fitted effect of over 60% in size
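Cytotoxicity measured as CellTiter-Glo luminescence after 72 h at 37 C. Compound titrations were pinned onto drug-naive KB-3-1 parental adenocarcinoma cells grown in DMEM with 10% FBS, and normalized data fitted to concentration-response curves.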
ATXN2 expr inh: Primary qHTS for Inhibitors of ATXN expression. hit rate 0.72% among 360,000. HEK-293 ATXN2-luciferase reporter, luminescence, 24 h. Potency, µM (highest dose often 57 µM), for inactives: top-dose activity change, negative = inhibition, hits mostly inhibitors; further: on the % scale 0 is the no-effect control and ±100 the full control effect; nearly all actives have a fitted effect of over 55% in size
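ATXN2-luciferase reporter cells (luciferase flanked by upstream and downstream ATXN2 gene portions) were treated 24 h at 37 °C with compounds at up to 57 uM. SteadyGlo luminescence gave expression; GF-AFC fluorescence gave viability.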
HT1080NT lethal: qHTS for induction of synthetic lethality in tumor cells producing 2HG: qHTS for the HT-1080-NT fibrosarcoma cell line; hit rate 1.6% among 360,000; HT-1080-NT fibrosarcoma viability, CellTiter-Glo ATP luminescence, 48 h; Potency, µM (series often up to 46.1 µM), without a hit: at the top dose activity, negative = less viability, most hits filed as cytotoxic;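 further: NT is the 2HG producing partner of a matched IDH1 knockdown line; 0% = DMSO-treated cells and -100% = media-only wells without cells; nearly all actives have a fitted effect of over 55% in size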
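750 cells/well, RPMI + 5% FBS; 2 h settle, compound pin-transfer, 48 h at 37 degrees C. CellTiter-Glo 10 min RT, luminescence. Normalized to DMSO and media-only wells.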
S2 tox: Viability Counterscreen for Primary qHTS for Inhibitors of ATXN expression. S2 cells (HEK-293 line with an ATXN2-luciferase reporter) viability, CellTiter-Fluor protease fluorescence, 24 h. AID 651635, 2014. Potency, µM (series often up to 56.7 µM), actives largely listed as cytotoxic. hit rate 0.49% among 400,000; further: nearly all actives have a fitted effect of over 40% in size
Active calls of the source: *; i = inactive; ? = inconclusive; nt = no result given; ! = not active in a repeat; [ ] = dose if it differs, or a comment. The call rests on the fitted dose curve; in most records, active means well fitted curve in the direction sought with a large enough effect; inconclusive means small, poorly fitted or top-dose-only effect, or another doubt; inactive means no such curve, though single readings can be large; an effect the other way counts as inactive or inconclusive. Potency means the concentration at half of the fitted maximal effect.

SMILES	KB-V1 cytotox	HT1080 IDH1KD tx	KB-3-1 cytotox	ATXN2 expr inh	HT1080NT lethal	S2 tox
CCOc1cccc(C(=O)Nc2nc3c(s2)CC(C(C)(C)C)CC3)c1 (centres undefined)	i	nt	i	2.9%	nt	i
Clc1ccc(C2=NCCn3nc4ccccc4c32)cc1	?	-0.6%	?	-3.9%	-15.0%	i
O=C(Nc1nnc(C2CC2)s1)C1Cc2ccccc2CN1S(=O)(=O)c1ccccc1F (centres undefined)	?	12.6µM*	i	43.5%	?	i
C=C1C(=O)C23C(O)C1CCC2C12CCCC(C)(COC(C)=O)C1C(O)C3(O)OC2 (centres undefined)	?	1.84µM*	13µM*	?	8.2µM*	7.08µM*
O=C1CCCC2=C1C1(CCCC1)N=C(Nc1nc3ccccc3n1Cc1ccccc1)N2	i	nt	i	nt	nt	nt
COc1ccc(CN2CCCC(C(=O)N3CCc4ccccc4C3)C2)cc1OC (centres undefined)	i	-1.1%	i	-20.4%	-0.2%	i
CCCN1CCN(CCCNC(=O)c2cc3c(s2)-c2c(C)cccc2OC3)CC1	i	18.4µM*	?	?	23.1µM*	?
CC(=O)c1ccc(S(=O)(=O)N2CCN(CC(=O)Nc3ccccc3C(=O)NC3CC3)CC2)cc1	i	-0.1%	?	-4.6%	-7.6%	i
O=C(N/N=C/c1ccccc1O)c1ccncc1	i	?	i	3.55µM*!	?	?
CN(CC(=O)Nc1ccccc1Cl)C(=O)c1cccc(S(=O)(=O)N2CCN(Cc3ccccc3)CC2)c1	?	-6.4%	i	-13.0%	20.6µM*	i
O=C(CCC(=O)NNC(=O)Nc1cccc(Cl)c1)NCc1ccccc1	i	-3.2%	i	-9.8%	-15.0%	i
O=c1cc(-c2ccccc2)[nH]n1-c1nc2ccccc2[nH]1	?	12.6µM*	?	?	11.2µM*	?
Cc1ccc2oc(-c3cccc(NC(=O)C4CCCO4)c3)nc2c1 (centres undefined)	i	-25.0%	i	52.7%	?	i
CCCN1CNc2c(c(=O)[nH]c(=S)n2CCc2cccc(OC)c2OC)C1	nt	12.8%	nt	nt	2.3%	nt
COCC1CCCN(Cc2ccc3c(c2)CN(C(=O)c2cnn(C(C)C)c2)CCO3)C1 (centres undefined)	nt	nt	nt	nt	nt	i
O=C(COc1ccccc1Br)NC1CCCC1	16.4µM*	-9.4%	?	5.6%	-13.6%	i
Cc1noc(C)c1CSCC(=O)Nc1nc(-c2ccc(F)c(F)c2)cs1	?	-16.7%	i	22.4µM*	?	?
COc1cc(OC)c2c(-c3cccc(-c4ccc(CO)cc4)c3)cc(=O)oc2c1	2.59µM*	0.517µM*	?	?	?	i
CC1(C(=O)Nc2cccc(OC(F)(F)F)c2)Cc2c(-c3ccc4c(c3)OCO4)ccnc2O1 (centres undefined)	i	16.4µM*	?	0.0%	?	i
CCCC(=O)NC(=S)Nc1c(C)cc(Br)cc1C	?	-3.7%	18.4µM*	1.9%	0.4%	i
CCc1ccc(OCC(=O)NC(NC(=S)Nc2ccc(Cl)cc2)C(Cl)(Cl)Cl)cc1 (centres undefined)	3.66µM*	?	8.2µM*	?	?	nt
CC(C)(C)c1ccc(C(=O)NCCCN2CCN(CCCNC(=O)c3ccc(C(C)(C)C)cc3)CC2)cc1	18.4µM*	?	?	?	18.4µM*	28.2µM*
FC(F)(F)c1ccccc1Cc1c(C2CCCCC2)nc2ccc(Cl)cn12	i	?	i	?	?	17.8µM*
CCOc1ccc(-n2c(SCC(=O)N3CCCc4ccccc43)nc3c([nH]c4ccccc43)c2=O)cc1	?	nt	i	6.7%	nt	i
